Assay results taken from the supplement of paper PMC8975748.
Structures can show the parent of a compound that is named as a salt.

System: Saccharomyces cerevisiae BY4741 SeMeCo community
Assay: z-score of subpopulation abundance vs DMSO median, subpopulation auxotrophic for H; higher = larger share of this subpopulation than in DMSO controls
Conditions: 10 µM; 24 h; SM minimal medium; subpopulation (auxotrophy): H
Procedure: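 Fluorescent four-plasmid SeMeCo (self-establishing metabolically cooperating S. cerevisiae BY4741 community; plasmids pH-mRuby2, pL-mWasabi, pU-eCFP, pM-TagRFP657) was grown 24 h in minimal SM medium with each Selleck FDA-approved drug at 10 µM in 384-well plates. Cells were fixed and imaged by high-content confocal microscopy. For each auxotrophic subpopulation (and the prototroph), a z-score gives the deviation from the DMSO vehicle-control population median.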

SMILES	z-score of subpopulation abundance
C[C@]12CCC3=C4CCC(=O)C=C4CC[C@H]3[C@@H]1CC[C@@]2(O)CC#N [Dienogest]	0.11
CC(=O)[O-].[K+] [Potassium acetate]	-0.01
Clc1ccc(COC(Cn2ccnc2)c2ccc(Cl)cc2Cl)cc1 (stereo not given) [Econazole nitrate]	15.7
COc1ccnc(C[S+]([O-])c2nc3cc(OC(F)F)ccc3[nH]2)c1OC (stereo not given) [Pantoprazole sodium]	0.86
CO[C@@H]1[C@@H](OC(N)=O)[C@@H](O)[C@H](Oc2ccc3c(O)c(NC(=O)c4ccc(O)c(CC=C(C)C)c4)c(=O)oc3c2C)OC1(C)C [Novobiocin Sodium]	1.97
OCCN(CCO)c1nc(N2CCCCC2)c2nc(N(CCO)CCO)nc(N3CCCCC3)c2n1 [Dipyridamole]	3.18
C#C[C@]1(O)CC[C@H]2[C@@H]3CCC4=CC(=O)CC[C@@H]4[C@H]3CC[C@@]21CC [Levonorgestrel]	-0.72
CO[C@H]1C[C@@H]2CC[C@@H](C)[C@@](O)(O2)C(=O)C(=O)N2CCCC[C@H]2C(=O)O[C@H]([C@H](C)C[C@@H]2CC[C@@H](O)[C@H](OC)C2)CC(=O)[C@H](C)/C=C(\C)[C@@H](O)[C@@H](OC)C(=O)[C@H](C)C[C@H](C)/C=C/C=C/C=C/1C [Rapamycin (Sirolimus)]	14.3
CCCc1nc(C)c2c(=O)nc(-c3cc(S(=O)(=O)N4CCN(CC)CC4)ccc3OCC)[nH]n12 [Vardenafil HCl Trihydrate]	0.41
CC1(C)[C@H](C(=O)O)N2C(=O)C[C@H]2S1(=O)=O [Sulbactam sodium]	-0.33
CN1CCN(C2=Nc3ccccc3Oc3ccc(Cl)cc32)CC1 [Loxapine Succinate]	0.08
CO[C@@]1(NC(=O)Cc2cccs2)C(=O)N2C(C(=O)O)=C(COC(N)=O)CS[C@@H]21 [Cefoxitin sodium]	-0.25
CN(C)C[C@@H]1CCn2cc(c3ccccc32)C2=C(C(=O)NC2=O)c2cn(c3ccccc23)CCO1	1.52
CC[C@@H](CO)NCCN[C@@H](CC)CO [Ethambutol 2HCl]	-1.02
Cc1ncc([N+](=O)[O-])n1CC(C)O (stereo not given) [Secnidazole]	-0.22
O=C(C1CCCCC1)N1CC(=O)N2CCc3ccccc3C2C1 (stereo not given) [Praziquantel]	-0.1
COc1ccc2[nH]c([S@@+]([O-])Cc3ncc(C)c(OC)c3C)nc2c1 [NEXIUM (esomeprazole magnesium)]	3.24
CCOC(=O)c1ccc(N)cc1 [Benzocaine hydrochloride]	-0.31
CC1(C)S[C@@H]2[C@H](NC(=O)[C@H](N)c3ccccc3)C(=O)N2[C@H]1C(=O)OCOC(=O)[C@@H]1N2C(=O)C[C@H]2S(=O)(=O)C1(C)C [Sultamicillin]	1.56
CC(=O)OCC1=C(C(=O)O)N2C(=O)[C@@H](NC(=O)CSc3ccncc3)[C@H]2SC1 [Cephapirin Benzathine]	1.45

SMILES	z-score of subpopulation abundance
O=S1(=O)CCN(CN2CCS(=O)(=O)NC2)CN1 [Taurolidine]	-0.57
O=C(c1ccc(F)cc1)C1CCN(CCn2c(=O)[nH]c3ccccc3c2=O)CC1 [Ketanserin]	-0.82
CC(C)[C@H](N)C(=O)OCCOCn1cnc2c(=O)nc(N)[nH]c21 [Valaciclovir HCl]	-0.62
CC/C(=C(\c1ccccc1)c1ccc(OCCN(C)C)cc1)c1ccccc1 [Tamoxifen]	1.57
COC(=O)C1=C(C)NC(C)=C(C(=O)OCCN(C)Cc2ccccc2)C1c1cccc([N+](=O)[O-])c1 (stereo not given) [Nicardipine HCl]	0.19
Cc1cc(NS(=O)(=O)c2ccc(N)cc2)nc(C)n1 [sulfaisodimidine]	-1.29
CCCCCCCCN=C(N)NC(N)=NCc1ccc(Cl)c(Cl)c1 [Olanexidine Hydrochloride semihydrate]	4.73
CN1C(C(=O)Nc2ccccn2)=C(O)c2sc(Cl)cc2S1(=O)=O [Lornoxicam]	-0.26
CC[N+](C)(C)c1cccc(O)c1 [Edrophonium chloride]	-1.41
Cc1onc(-c2ccccc2)c1-c1ccc(S(N)(=O)=O)cc1 [Valdecoxib]	-0.55
CCC(C)n1ncn(-c2ccc(N3CCN(c4ccc(OCC5COC(Cn6cncn6)(c6ccc(Cl)cc6Cl)O5)cc4)CC3)cc2)c1=O (stereo not given) [Itraconazole]	18.3
COc1ccc(NS(=O)(=O)c2ccc(N)cc2)nn1 [Sulfamethoxypyridazine]	-0.64
CC(C(=O)O)c1ccc2c(c1)Cc1cccnc1O2 (stereo not given) [Pranoprofen]	-0.08
C[C@]12CC[C@@H]3c4ccc(O)cc4CC[C@H]3[C@@H]1CCC2=O [Estrone]	-0.34
C[C@H]1COc2c(C3(N)CC3)c(F)cc3c(=O)c(C(=O)O)cn1c23 [Pazufloxacin mesylate]	0.02
COc1cc2c(cc1OC)C(=O)C(CC1CCN(Cc3ccccc3)CC1)C2 (stereo not given) [Donepezil HCl]	0.71
CCCCCNC(=N)N/N=C/c1c[nH]c2ccc(OC)cc12 [Tegaserod Maleate]	0.7
Cc1c(-c2ccccc2)oc2c(C(=O)OCCN3CCCCC3)cccc2c1=O [Flavoxate HCl]	-0.53
Nc1ccc(S(N)(=O)=O)cc1 [Sulfanilamide]	-0.45
Cc1ccc(Cl)c(Nc2ccccc2C(=O)O)c1Cl [Meclofenamate Sodium]	-0.35
